PubChem BioAssay AID1259415 (National Center for Advancing Translational Sciences (NCATS), 2018)
About 18,000 (4.4%) of roughly 410,000 compounds were called active. Roughly 7% stayed inconclusive and do not appear here. For the sample, actives were picked, then their nearest neighbours and some compounds at random. Values without a mark were called inactive. Cut-off read from the data, not from the text of the source: active = activity change below about -60%; inconclusive = no clear call, values can overlap the other calls; inactive = above about -39%.

Assay: qHTS Assay for inhibitors of the human cytomegalovirus (HCMV)
Conditions: HFF cells, HCMV-luciferase reporter, 72 h; at 57.5 µM; hits give low values
Outline: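 Two-dose cell screen: HFF monolayers treated with compounds and infected with luciferase-expressing HCMV at 1 PFU/cell, 72 h at 37C, then lysed for luciferase measurement.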
% is set by controls: 0 for no effect and ±100 for the full control effect.

SMILES	activity change, negative = inhibition
COc1ccccc1N(C)S(=O)(=O)c1ccc(Cl)c(C(=O)N2CCC(C(N)=O)CC2)c1	-15.9%
CC(=O)c1cccc(OCC(=O)OCC(=O)Nc2cc(S(=O)(=O)N3CCCCC3)ccc2C)c1	9.96%
COc1ccc(OCCn2cc(C(=O)C3CCCCC3)c3ccccc32)cc1	-16.3%
O=C(NCc1ccc2c(c1)CCN2C(=O)c1ccccc1)Nc1cc(F)ccc1F	-84.8% (active)
CCCCNC(=O)c1ccc2c(c1)NC(=O)C(C(C)C)N2 (centres undefined)	7.34%
Cc1nn2c(=O)cc(COC(=O)c3cccc(NC(=O)COc4ccccc4Cl)c3)nc2s1	14%
CCN(CCCNC(=O)c1cc(Nc2ccc(OC)cc2)nc2ccccc12)c1cccc(C)c1	-61.5% (active)
Cc1cc2nn(-c3ccc(Cl)cc3)nc2cc1NC(=O)C(C)C	-64.3% (active)
CCN(CC)S(=O)(=O)c1ccc2c(c1)c(=O)c(C(=O)N1CCN(c3cccc(Cl)c3)CC1)cn2C	11.7%
O=C(NC1CC(=O)N(c2ccc(F)cc2)C1)c1ccc(S(=O)(=O)N2CCCC2)cc1 (centres undefined)	-23.1%
CC(/C=C/c1ccccc1)=N\NC(=O)C1CC1(C)c1ccccc1 (centres undefined)	-62.3% (active)
CC1CCCN(Cc2c(O)ccc3c(=O)c(Oc4ccc(C(C)(C)C)cc4)c(C(F)(F)F)oc23)C1 (centres undefined)	-38.5%
COc1cc2c(cc1OC)C(c1cccc([N+](=O)[O-])c1)=NCC2	54.4%
CCCn1c(=N)c(C(=O)NCc2ccccc2)cc2c(=O)n3cccc(C)c3nc21	-7.61%
COC(=O)c1ccc(Nc2ncnc3sccc23)cc1	-62.4% (active)
Cc1nc2c(c(C)nn2-c2ccccc2)c(C)c1CCC(=O)NCCc1ccc(Cl)cc1	-1.35%
COc1ccccc1Cc1c(-c2ccc(Cl)cc2)nc2ccc(Cl)cn12	13.1%
C[C@@H]1Cn2cnc(C(=O)Nc3ccc(CNC(=O)OC(C)(C)C)cc3)c2C(=O)N1	-101% (active)
CCc1ccc(-c2nc(SCC(=O)NC3CCCC3)n[nH]2)cc1	-90.7% (active)
O=C(c1ccc2c(c1)N(Cc1ccccc1)C(=O)c1ccccc1S2(=O)=O)N1CCC(Cc2ccccc2)CC1	4.82%
CSc1ccc(C2c3c(oc4ccccc4c3=O)C(=O)N2CCCN2CCOCC2)cc1 (centres undefined)	7.95%
Cc1cc(C)nc(-n2ncc3c2CC(c2ccc(C(C)C)cc2)CC3=O)n1 (centres undefined)	-22.8%

SMILES	activity change, negative = inhibition
CC(C)C(OC(=O)c1cccs1)C(=O)NC1CCCCC1 (centres undefined)	55.6%
COc1cc(C(=O)Nc2ccc(-n3c(C)nc4ccccc4c3=O)cc2)cc(OC)c1OC	-1.41%
CCOC(=O)[C@]12CCCC=C1N(CCC1=CCCCC1)C(=O)[C@H](CC(=O)NCCCCc1ccccc1)C2	-18.4%
S=C(Nc1ccc2c(c1)OCO2)N1CCCC1	17.6%
COc1cc(Cl)c(NC(=O)C(NS(=O)(=O)c2cccs2)C(C)C)c(OC)c1 (centres undefined)	-10.2%
Cc1ccc2nc(NC(=O)c3nc(SCc4ccccc4F)ncc3Cl)sc2c1	16.7%
Cc1ccc(C(NC(=O)C2CCN(CCOc3ccc(Cl)cc3Cl)CC2)c2ccccn2)cc1 (centres undefined)	23.2%
O=C(c1cccc(-n2cccc2)c1)N1CCN(S(=O)(=O)c2ccc(F)cc2)CC1	-6.27%
CCOc1ccc(S(=O)(=O)NCCC(=O)NNC(=O)c2ccc(F)cc2)cc1	70.6%
CN(C(=O)COc1ncnc2c1cnn2-c1ccccc1)C1CCCCC1	-21.9%
Cn1c(=O)c2c(nc(SCC(=O)Nc3ccc(F)cc3)n2Cc2ccccc2)n(C)c1=O	5.41%
O=S(=O)(c1ccc(Br)c2ccccc12)N1CCOCC1	-15%
COc1ccc(S(=O)(=O)N[C@H]2CC[C@@]34CCCN3C(=O)CCC[C@H]4[C@H]2Cc2ccccc2)cc1	-13.9%
CCOc1ccc(C(=O)N2CCN(CCc3ccccn3)CC2)cc1	7.37%
CN(Cc1cccc2ncccc12)C(=O)CC1C(=O)NCCN1Cc1ccc(F)cc1 (centres undefined)	-30.9%
COc1ccc(C(=O)/C=C/c2cccnc2)c(OC)c1	-71.6% (active)
O=Nc1c(O)cc(O)c2ccccc12	13.3%
COc1ccccc1N1CCC(N2CCN(CC(C)(C)C)C(CCO)C2)CC1 (centres undefined)	33.4%
Cc1cccc(NC(=O)Cn2nc(-c3ccc(Cl)cc3)c3ccccc3c2=O)c1	-6.04%
NC1(C#Cc2ccc(F)c(-c3noc4ccccc34)c2)CCCCC1	-18.5%
CCN(CC(=O)NC(=O)NCc1ccccc1)Cc1nc2ccccc2c(=O)[nH]1	5.98%
Cc1ccccc1CNC(=O)Cn1c(C)c2cnn(-c3ccccc3)c(=O)c2c1C	-13%
